Sampled rows, rich in hits. Any-hit rate of the full collection: about 1.3%.
USP1 inh = USP1/UAF1 (human) deubiquitinase inhibition; O94782; recombinant USP1/UAF1, Ub-Rhodamine cleavage fluorescence; Potency, µM (series often up to 57.1 µM), for the others: at the top dose activity change, negative = inhibition, usual class: inhibitors; hit rate 0.23% among 390,000; note: % is set by controls: 0 for no effect and ±100 for the full control effect; nearly all actives have a fitted effect of over 60% in size
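1 nM enzyme complex + cpd, 15 min RT; start with Ub-Rho 150nM final; kinetic fluorescence ex 480/em 540, 6 reads q60 s. Buffer 50mM HEPES pH 7.8, 0.5mM EDTA, 0.1 mg/ml BSA, 1mM TCEP, 0.01% Tween-20.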
EPAC1 antag = EPAC1 (human) antagonism; Potency, µM (doses to about 115 µM), for the others: at the top dose activity change, negative = inhibition, most hits filed as inhibitors; EPAC1 GEF assay, Rap1b-BODIPY-GDP exchange fluorescence; O95398; AID 720709; hit rate 0.14% among 360,000;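 note: plate controls were vehicle for no effect and positive control for full effect; nearly all actives have a fitted effect of over 50% in size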
Target sequence (O95398 whole entry, looked up): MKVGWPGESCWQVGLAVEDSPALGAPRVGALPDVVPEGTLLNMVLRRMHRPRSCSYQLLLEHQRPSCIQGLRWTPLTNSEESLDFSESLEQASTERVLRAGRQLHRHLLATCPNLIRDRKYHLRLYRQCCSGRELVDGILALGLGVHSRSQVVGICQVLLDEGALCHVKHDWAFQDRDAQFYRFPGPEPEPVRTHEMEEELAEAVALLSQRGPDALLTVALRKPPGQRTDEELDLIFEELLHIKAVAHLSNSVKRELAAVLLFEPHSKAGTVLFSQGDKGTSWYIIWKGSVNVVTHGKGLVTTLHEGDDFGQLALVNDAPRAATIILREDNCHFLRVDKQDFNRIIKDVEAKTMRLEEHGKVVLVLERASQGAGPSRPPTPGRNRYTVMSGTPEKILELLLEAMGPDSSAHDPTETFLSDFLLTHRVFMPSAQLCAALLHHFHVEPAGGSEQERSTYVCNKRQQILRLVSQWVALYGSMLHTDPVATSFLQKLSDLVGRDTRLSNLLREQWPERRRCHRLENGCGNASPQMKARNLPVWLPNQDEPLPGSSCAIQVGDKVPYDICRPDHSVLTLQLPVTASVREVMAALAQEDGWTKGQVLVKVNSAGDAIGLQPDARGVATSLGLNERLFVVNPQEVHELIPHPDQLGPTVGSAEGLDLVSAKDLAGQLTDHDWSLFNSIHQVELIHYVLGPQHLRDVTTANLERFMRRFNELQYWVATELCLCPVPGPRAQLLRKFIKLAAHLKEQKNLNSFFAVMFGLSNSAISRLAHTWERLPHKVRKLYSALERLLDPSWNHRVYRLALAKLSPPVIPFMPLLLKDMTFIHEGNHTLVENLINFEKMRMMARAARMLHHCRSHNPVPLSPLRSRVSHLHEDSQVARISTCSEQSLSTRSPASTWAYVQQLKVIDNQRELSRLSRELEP
12-LOX inh = inhibitors of human 12S-lipoxygenase ALOX12. purified 12hLO, xylenol orange hydroperoxide absorbance. Potency, µM (titrated, usually from 108 µM), inactives show at the top dose activity change, negative = inhibition, usual class: inhibitors. hit rate 1.1% among 580,000. AID 1671190; note: % is set by controls: 0 for no effect and ±100 for the full control effect
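Purified human 12hLO at 150 nM in 25 mM Hepes, 0.01% Triton X-100, pH 7.0, preincubated 15 min at room temperature with compound. Reaction started with 40 uM arachidonic acid, 30 min at room temperature. Hydroperoxide measured by Fe-xylenol orange, 573/405 nm absorbance ratio.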
EPAC1 agonist = EPAC1 (human) agonism. O95398. EPAC1 agonist qHTS, biochemical assay; response scale: 100% = response to 6.5 mM cAMP. Potency, µM (doses to about 154 µM), inactives show top-dose activation, most hits filed as activators. hit rate 0.073% among 360,000. AID 720707; note: nearly all actives have a fitted effect of over 60% in size
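Multi-concentration qHTS readout: loss of Rap1B-bound BODIPY-GDP fluorescence driven by 100 nM EPAC1 with excess GDP (50 uM), monitored kinetically at room temperature; agonist response expressed relative to 6.5 mM cAMP.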
EPAC2 agonist = activates human EPAC2 exchange factor. Potency, µM (top dose mostly 154 µM), for inactives: at the highest dose activation, hits mostly activators. Q8WZA2. hit rate 0.079% among 360,000. EPAC2 activation, biochemical qHTS; response scale: 100% = 6.5 mM cAMP response; note: nearly all actives have a fitted effect of over 50% in size
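Fluorescence exchange assay: 100 nM EPAC2 with 250 nM RAP1B-BODIPY-GDP and 50 uM GDP; compounds tested as a concentration-titration series (qHTS). Loss of Rap1-bound BODIPY-GDP fluorescence read at 480/540 nm; data normalized to 6.5 mM cAMP.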
EPAC2 antag = EPAC2 (human) antagonism; EPAC2 GEF exchange of Rap1B-BODIPY-GDP, fluorescence; Potency, µM (series often up to 114 µM), without a hit: top-dose activity, negative = inhibition, usual class: inhibitors; hit rate 0.18% among 360,000; AID 720708; note: % is set by controls: 0 for no effect and ±100 for the full control effect; nearly all actives have a fitted effect of over 45% in size
An asterisk follows results filed as active; i = inactive; ? = inconclusive; · = not tested or not shown; ! = a repeat was not active. Calls come from the whole dose curve; as a rule, active = well fitted curve in the direction sought with a large enough effect; inconclusive = small, poorly fitted or top-dose-only effect, or another doubt; inactive = no such curve, though single readings can be large; an effect the other way counts as inactive or inconclusive. Potency is the fitted concentration of half-maximal effect.

SMILES	USP1 inh	EPAC1 antag	12-LOX inh	EPAC1 agonist	EPAC2 agonist	EPAC2 antag
CCOC(=O)c1c(C)c(CCC(=O)NCCN2CCCCCC2)c(C)n1C	·	·	2%	·	·	·
CCCCNC1C2CC3CC(C2)CC1C3 (centres undefined)	·	·	-7%	·	·	·
O=C(CSc1nnc(-c2c[nH]c3ccccc23)o1)N1CCCC1	·	·	-18%	·	·	·
COc1cc(/C=C/c2nc(C#N)c(NCCCN(C)C)o2)cc(OC)c1OC	·	·	-1%	·	·	·
CC(=O)C1=C(C)NC(SCC(=O)c2ccc(Cl)cc2)=C(C#N)C1c1ccco1 (centres undefined)	?	-10%	?	21%	15%	-6%
Cc1cc(C)n(-c2ncnc3scc(-c4ccccc4)c23)n1	·	·	1%	·	·	·
Cc1cc(NC(=O)CN2C(=O)NC(c3ccc(Cl)cc3)C3=C2COC3=O)ccc1Br (centres undefined)	·	·	8.9µM*	·	·	·
O=C(NC(=S)Nc1ccc(S(=O)(=O)Nc2ncccn2)cc1)c1ccc(Br)cc1	?	-4%	20µM*	-10%	3%	0%
CCN(CC)c1ccc(C=C(c2nnnn2-c2ccccc2)c2nnnn2-c2ccccc2)cc1	?	5%	0%	-3%	8%	38%
c1ccc(-c2nc(N3CCOCC3)c3ccccc3n2)nc1	-11%	-4%	-1%	-5%	0%	11%
Cc1ccc(NC(=O)CSc2nc(O)cc(=O)n2-c2ccc(C)cc2)cc1	-16%	-19%	2.2µM*	-12%	2%	-8%
FC(F)(F)c1ccc2nc([C@H]3CCN(Cc4ccc(Cl)cc4)C3)[nH]c2c1	·	·	32µM*	·	·	·
COc1cc(/C=C(/C#N)C(=O)c2c(Cl)cccc2Cl)cc(OC)c1	·	·	28µM*	·	·	·
CC(=O)Nc1ccc(C(=O)c2ccccc2)cc1	-16%	0%	1%	-3%	-12%	9%
CC1(C)CC2(CC(c3ccccc3)c3ccc(O)cc3O2)NC(=S)N1 (centres undefined)	1%	?	?	6%	-5%	-15%
NC(=S)Nc1ccc(Cl)c(Cl)c1	-23%	-5%	?	8%	3%	1%
COC(=O)N1CCC2(C1)C(=O)N(CCc1ccccc1)c1ccccc12 (centres undefined)	·	·	-8%	·	·	·
Cc1ccc(/C=C/C(=O)N2CCN(S(=O)(=O)c3ccc(C)c(C)c3)CC2)o1	-15%	-27%	18µM*	-6%	6%	7%
CC(/C=C1\SC(=S)N(NS(=O)(=O)c2ccc(C)cc2)C1=O)=C\c1ccccc1	?	40µM*	16µM*	3%	-1%	35µM*
O=S(=O)(c1ccc2nc(NC3CCCCC3)ccc2c1)N1CCCC1	·	·	11µM*	·	·	·
COc1ccccc1CNc1nc(-c2ccccc2)cs1	·	·	14µM*	·	·	·
Clc1ccc(CN2CC[C@H](c3nc4cc(Cl)ccc4o3)C2)cc1	·	·	22µM*	·	·	·
CCOc1ccc(CN(C(=O)c2cc(=O)c3cc(Cl)c(C)cc3o2)C2CCS(=O)(=O)C2)cc1 (centres undefined)	·	·	14%	·	·	·
CCCC1C2CN(C(C)C)CC=C2C(C#N)=C(N)C1(C#N)C#N (centres undefined)	?	?	?	63µM*	56µM*	35µM*
COc1ccc(/C=C2\N=C(SC)SC2=O)cc1C	·	·	-48%	·	·	·
SMILES	USP1 inh	EPAC1 antag	12-LOX inh	EPAC1 agonist	EPAC2 agonist	EPAC2 antag
COC(=O)N/N=C/c1ccc(-c2cc(Cl)cc(Cl)c2)o1	-18%	-6%	-13%	7%	1%	2%
COc1cccc2c1C(=O)c1c(O)c3c(c(O)c1C2=O)C[C@@](O)(C(C)=O)C[C@@H]3O[C@H]1C[C@H](N)[C@H](O)[C@H](C)O1	5.6µM*	15%	0%	4%	-9%	?
CSc1oc(-c2ccco2)nc1S(=O)(=O)c1ccccc1	-17%	-13%	35µM*	-10%	11%	-1%
Oc1ccc(Cl)cc1CNc1cnc2ccccc2c1	-21%	8%	40µM*	5%	14%	-14%
Cc1cccc(NC(=S)NC(=O)c2ccc(-c3ccccc3)cc2)n1	-21%	-4%	35µM*	11%	13%	-6%
COc1ccc(C(=O)/C=C/c2ccc(-c3ccc(OC)cc3)o2)cc1	·	·	0.32µM*	·	·	·
Cc1ccc2oc(=O)cc(-c3cc4ccccc4o3)c2c1	·	·	16%	·	·	·
CC(OC(=O)c1ccc(CCNS(C)(=O)=O)cc1)C(=O)N(C)C (centres undefined)	·	·	-26%	·	·	·
CCN(C(=S)Nc1ccc(Oc2ccccc2)cc1)c1ccccc1	-18%	-28%	50µM*	5%	16%	5%
CN1C(=O)C2(CC(=O)Nc3c2cnn3Cc2ccccc2Cl)c2cccc(Cl)c21 (centres undefined)	·	·	7%	·	·	·
CSc1nc2n(n1)C(c1ccccc1)C1=C(CCCC1=O)N2 (centres undefined)	·	·	37%	·	·	·
COc1ccccc1NC(=S)NC1CCCC1	-21%	3%	?	-3%	4%	0%
CCCC(C)NC(=O)COC(=O)CCS(=O)(=O)c1ccc(C)cc1 (centres undefined)	·	·	-25%	·	·	·
O=C(O)c1ccc(COc2ccc(Cl)cc2)s1	·	·	12%	·	·	·
CCC(=O)N1CCN(c2ccc(Cl)cc2NC(=O)c2ccc(C#N)cc2F)CC1	·	·	0%	·	·	·
N#CC1=C(S)N(c2ccc(F)cc2)C(c2ccco2)NC1=O (centres undefined)	-12%	5%	45µM*	-1%	2%	-1%
COc1cc(OC)cc(C(=O)NC(=S)Nc2ccc(Cl)c(C(=O)O)c2)c1	-17%	25%	28µM*	6%	0%	15%
Cc1c(C#N)c(NC(=O)CSc2nnnn2C)n(CC2CCCO2)c1C (centres undefined)	·	·	-3%	·	·	·
Cc1ccc(NC(=S)NNC(=S)Nc2ccc(C)cc2)cc1	-17%	2%	?	1%	0%	10%
O=C(/C=C/c1ccc(Br)cc1)N(C1CCCCC1)C1CCCCC1	·	·	-24%	·	·	·
O=C(CCC[C@H]1NC[C@@H]2CC1CN(Cc1ccccc1)C2)N1CCCC1	·	·	11%	·	·	·
CC1(C)CC2(CC(c3ccccc3)Oc3cc(O)ccc32)NC(=S)N1 (centres undefined)	-12%	12%	32µM*	0%	0%	-6%
